# In PubChem BioAssay (NCATS):
# Several values for one entry are separate records, joined by “and”; a condition that tells them apart may be missing. Equal values may be shown once. Inconclusive results are not listed. Entries that show only a call come without a potency. Activity calls are given as the source filed them. Unless noted, the call rests on the fitted dose curve.
# Tests used:
# [1] = Inducers of the Endoplasmic Reticulum Stress Response (ERSR) in human glioma: Validation (AID 504836; active means well fitted curve in the direction sought with a large enough effect; an effect the other way counts as inactive or inconclusive)
# Method in brief: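 Stably transfected U87-MG human glioma cells carrying a GRP78-based luminescent sensor were seeded at 1000 cells/well, pin-dosed with compounds and incubated 16 h. Luciferase reagent was then added, and end-point luminescence was read after 10 min at room temperature.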
# [2] = qHTS for Inhibitors of the Functional Ribonucleoprotein Complex (vRNP) of Lassa (LASV) Arenavirus: LASV Primary Screen - GLuc reporter signal (AID 1347082; calls by dose curve; tested in HEK293 reporter line; further: nearly all actives have a fitted effect of over 60% in size; further: potency means the concentration at half of the fitted maximal effect)
# [3] = target: Nucleoprotein (Lymphocytic choriomeningitis virus (strain Armstrong)) (UniProt P09992); assay: qHTS for Inhibitors of the Functional Ribonucleoprotein Complex (vRNP) of Lymphocytic Choriomeningitis Arenaviruses (LCMV): LCMV Primary Screen - GLuc reporter signal (AID 1347086); further: nearly all actives have a fitted effect of over 70% in size; further: potency means the concentration at half of the fitted maximal effect
# [4] = Cytotoxicity counterscreen for inhibitors of SARS-CoV-2 cell entry (AID 1645845); further: nearly all actives have a fitted effect of over 50% in size; further: potency means the concentration at half of the fitted maximal effect
# Method in brief: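 Expi293F/hACE2 cells seeded overnight; cpd pin-transferred in DMSO, 1 h preincubation, + media, 48 h 37 C 5% CO2; ATPLite 1step luminescence; normalized to cells and no cells.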
# [5] = Primary qHTS to identify inhibitors of SARS-CoV-2 cell entry (AID 1645846); conditions: activity change, negative = inhibition: at 57.1 µM (top of the series) unless noted; further: nearly all actives have a fitted effect of over 45% in size; further: potency means the concentration at half of the fitted maximal effect
# Method in brief: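 Luminescence readout (Bright-Glo luciferase) 48 h after pseudoparticle addition. HEK293-ACE2 cells, 1500/well; compound pre-incubation 1 h; Normalized to spike PP and bald PP.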
# [6] = Confirmatory qHTS to identify inhibitors of SARS-CoV-2 cell entry (AID 1645844); further: potency means the concentration at half of the fitted maximal effect; nearly all actives have a fitted effect of over 45% in size
# Method in brief: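 HEK293-ACE2 cells (Expi293F stably expressing human ACE2) were pretreated with compounds for 1 hr at 37C, then infected with MLV-based particles carrying Wuhan-Hu-1 spike (C-terminal 19-aa truncation). Luciferase luminescence read after 48 hr; normalized to spike PP (100%) and bald PP (0%).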
# [7] = VSVG counterscreen qHTS to identify inhibitors of SARS-CoV-2 cell entry (AID 1645847); further: potency means the concentration at half of the fitted maximal effect; nearly all actives have a fitted effect of over 65% in size
# Method in brief: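 HEK293-ACE2 cells (Expi293F stably expressing human ACE2) were pretreated with compound for 1 h at 37 °C, then infected with MLV-based VSV-G pseudotyped particles for 48 h. Luciferase luminescence was normalized to VSV-G PP and bald PP wells.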
# [8] = Validation screen for inhibitors of Lassa infection (AID 463096)
# [9] = Primary qHTS for Huh7 cytotoxicity: counterscreen for inhibitors of MERS-S pseudotyped particle cell entry (AID 1479147); conditions: outcome: dose series up to 57.1 µM unless noted
# [10] = Primary qHTS for inhibitors of MERS-S pseudo-typed particle cell entry (AID 1479149); further: nearly all actives have a fitted effect of over 60% in size
# [11] = Primary qHTS for Vero E6 cytotoxicity: counterscreen for inhibitors of SARS-S pseudo-typed particle cell entry (AID 1479150); conditions: outcome: dose series up to 57.1 µM unless noted
# [12] = target: Nuclear receptor subfamily 1 group I member 3 (Homo sapiens) (UniProt Q14994); assay: Primary qHTS for antagonist of constitutive androstane receptor (CAR) against the NCATS DSHEA and TCM libraries (AID 1794836; active means well fitted curve in the direction sought with a large enough effect; an effect the other way counts as inactive or inconclusive)
# Method in brief: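 HepG2 cells stably carrying hCAR and a CYP2B6 luciferase reporter (2,500 cells/well) attached for 5 h, then received compounds with 48 uM CITCO for 24 h at 37C. ONE-Glo luminescence read antagonism; CellTiter-Fluor (405/540 nm) gave viability.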
# [13] = KB-8-5-11 P-gp reporter qHTS against the NCATS DSHEA and TCM libraries (AID 1919977; active means well fitted curve in the direction sought with a large enough effect; an effect the other way counts as inactive or inconclusive)
# Method in brief: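 P-gp-overexpressing KB-8-5-11 cells (500/well) were plated in colchicine-free DMEM with 10% FBS, attached ~4 h, then exposed to substance titrations for ~72 h at 37C. Viability was read by CellTiter-Glo luminescence.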
# [14] = qHTS Assay for Lipid Storage Modulators (AID 1519); conditions: Drosophila S3 cells, BODIPY lipid droplet/cell ratio, laser cytometry, cells loaded with oleic acid
# Method in brief: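 Cells seeded at 5,000 per well were treated with compounds over a concentration series and loaded with oleic acid (400 uM, as added). Lipid droplet fluorescence (488 nm excitation, 500-530 nm channel) was read by laser-scanning cytometry and normalized to 20 uM Triacsin C.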
# [15] = qHTS profiling of the MIPE4 collection as inhibitors of Plasmodium falciparum (3D7) proliferation (AID 743344; call rule not given here); conditions: P. falciparum 3D7 in erythrocytes, SYBR Green DNA fluorescence, 72 h; at 28.5 µM (top of the series) unless noted
# Method in brief: (§1)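 Erythrocytes infected with P. falciparum (0.3% parasitemia, 2.5% hematocrit) incubated with compounds 72 h at 37 C, 5% CO2. Lysis with saponin/Triton buffer containing SYBR Green I, overnight at room temperature in the dark; DNA fluorescence (485/535 nm) normalised to 0.29 uM artemisinin and DMSO.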
# [16] = qHTS profiling of the MIPE4 collection as inhibitors of Plasmodium falciparum (DD2) proliferation (AID 743345; call rule not given here); conditions: P. falciparum Dd2 in erythrocytes, SYBR Green DNA, 72 h; at 28.5 µM (top of the series) unless noted
# Method in brief: as §1
# [17] = qHTS profiling of the MIPE4 collection as inhibitors of Plasmodium falciparum (DD2) proliferation (Rep 2) (AID 743346; call rule not given here); conditions: P. falciparum Dd2 in erythrocytes, SYBR Green DNA, 72 h; at 28.5 µM (top of the series) unless noted
# Method in brief: as §1
# [18] = Primary qHTS for inhibitors of SARS-S pseudo-typed particle cell entry (AID 1479145); further: nearly all actives have a fitted effect of over 45% in size
# [19] = Confirmatory qHTS for VERO E6 Cytotoxicity Assay: Counterscreen for SARS-CoV-2 CPE Assay (AID 1508605); further: nearly all actives have a fitted effect of over 60% in size
# [20] = target: Alpha-galactosidase (Coffea arabica) (UniProt Q42656); assay: Counterscreen for Glucocerebrosidase Inhibitors: qHTS Assay for Coffee Bean alpha-Galactosidase at pH 4.5 (AID 957; active means well fitted curve in the direction sought with a large enough effect; an effect the other way counts as inactive or inconclusive)
# Method in brief: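 Coffee bean alpha-galactosidase 2 nM, substrate 4-MU-alpha-Gal 80 uM, pH 4.5 citrate/Tween-20, 20 min RT. Cpd titration 0.7 nM–77 uM. Stop pH 10, fluorescence 365/440 nm; Hill-equation AC50.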
# [21] = target: Alpha-galactosidase (Coffea arabica) (UniProt Q42656); assay: Counterscreen for Glucocerebrosidase Inhibitors: qHTS Assay for Coffee Bean alpha-Galactosidase at pH 5.9 (AID 998; active means well fitted curve in the direction sought with a large enough effect; an effect the other way counts as inactive or inconclusive)
# Method in brief: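 Green coffee bean enzyme (2 nM final) was incubated with compounds (0.7 nM–77 uM) and 4-methylumbelliferyl alpha-D-galactopyranoside (80 uM) in citrate buffer pH 5.9, 20 min at room temperature. High-pH stop; fluorescence 365/440 nm; AC50 from Hill fits.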
# Nucleoprotein (Lymphocytic choriomeningitis virus (strain Armstrong)), sequence (P09992 whole entry, looked up): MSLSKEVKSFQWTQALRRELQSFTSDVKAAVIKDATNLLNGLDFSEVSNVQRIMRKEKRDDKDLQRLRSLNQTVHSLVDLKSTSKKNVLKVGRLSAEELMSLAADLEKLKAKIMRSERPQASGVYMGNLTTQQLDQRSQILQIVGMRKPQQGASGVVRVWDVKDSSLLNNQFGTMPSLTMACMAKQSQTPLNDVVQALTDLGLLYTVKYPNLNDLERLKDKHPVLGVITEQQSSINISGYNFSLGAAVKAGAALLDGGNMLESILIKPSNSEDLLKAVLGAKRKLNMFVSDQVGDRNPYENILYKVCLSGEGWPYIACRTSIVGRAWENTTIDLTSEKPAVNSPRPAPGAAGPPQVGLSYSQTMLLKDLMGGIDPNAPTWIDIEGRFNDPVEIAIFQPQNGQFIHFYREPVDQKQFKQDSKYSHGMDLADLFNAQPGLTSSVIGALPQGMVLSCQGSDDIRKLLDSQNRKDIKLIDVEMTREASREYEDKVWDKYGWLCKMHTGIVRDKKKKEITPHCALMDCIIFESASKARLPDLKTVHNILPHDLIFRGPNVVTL
# Alpha-galactosidase (Coffea arabica), sequence (Q42656 whole entry, looked up): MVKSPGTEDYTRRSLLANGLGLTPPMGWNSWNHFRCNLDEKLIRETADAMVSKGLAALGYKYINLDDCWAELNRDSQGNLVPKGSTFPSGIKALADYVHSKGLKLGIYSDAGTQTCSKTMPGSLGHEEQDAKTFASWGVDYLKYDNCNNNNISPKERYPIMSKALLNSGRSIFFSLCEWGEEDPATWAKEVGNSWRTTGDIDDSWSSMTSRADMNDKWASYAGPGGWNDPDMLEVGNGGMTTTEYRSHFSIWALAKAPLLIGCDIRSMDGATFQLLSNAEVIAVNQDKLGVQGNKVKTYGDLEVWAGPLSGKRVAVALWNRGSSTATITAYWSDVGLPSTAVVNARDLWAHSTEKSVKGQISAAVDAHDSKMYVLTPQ
# Nuclear receptor subfamily 1 group I member 3 (Homo sapiens), sequence (Q14994 whole entry, looked up): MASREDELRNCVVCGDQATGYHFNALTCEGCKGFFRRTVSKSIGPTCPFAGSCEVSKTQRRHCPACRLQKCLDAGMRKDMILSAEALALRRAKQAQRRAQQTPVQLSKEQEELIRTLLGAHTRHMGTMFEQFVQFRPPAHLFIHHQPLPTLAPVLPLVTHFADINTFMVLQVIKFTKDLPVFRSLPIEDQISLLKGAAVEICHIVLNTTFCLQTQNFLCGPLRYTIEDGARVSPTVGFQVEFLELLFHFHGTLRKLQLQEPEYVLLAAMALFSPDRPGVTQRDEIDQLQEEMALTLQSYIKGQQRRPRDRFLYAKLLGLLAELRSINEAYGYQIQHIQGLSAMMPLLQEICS
smiles,measurement,setting,value
Nc1ncnc2nc(-c3ccc(N4CCOCC4)nc3)cc(-c3cccc(Br)c3)c12,outcome,[1],inactive
same,Potency,[2],inactive
same,Potency,[3],inactive
same,Potency,[4],inactive
same,"activity change, negative = inhibition",[5],-21.9%
Brc1c(Br)c(Br)c2[nH]cnc2c1Br,outcome,[1],inactive
same,Potency,[2],inactive
same,Potency,[3],inactive
CN1c2ccccc2C(=O)N2CCc3c([nH]c4ccccc34)C21 (stereo not drawn),Potency,[2],inactive
same,Potency,[6],6.81 µM (active)
same,Potency,[5],6.31 µM (active)
same,Potency,[7],3.83 µM (active)
CC(=O)O[C@H]1C(=O)[C@@]2(C)C([C@H](OC(=O)c3ccccc3)[C@]3(O)C[C@H](OC(=O)[C@H](O)[C@@H](NC(=O)c4ccccc4)c4ccccc4)C(C)=C1C3(C)C)[C@]1(OC(C)=O)CO[C@@H]1C[C@@H]2O (stereo partly drawn),Potency,[8],inactive
same,outcome,[1],inactive
same,Potency,[2],inactive
same,Potency,[3],inactive
same,outcome,[9],inactive
same,Potency,[10],inactive
same,outcome,[11],inactive
same,Potency,[6],0.0429 µM (active)
same,Potency,[4],inactive
same,"activity change, negative = inhibition",[5],-37.1% and -87.7%
same,Potency,[7],0.0681 µM (active)
O=C(/C=C/c1ccc(O)c(O)c1)OC(Cc1ccc(O)c(O)c1)C(=O)O (stereo not drawn),Potency,[2],inactive
same,Potency,[3],inactive
same,Potency,[12],inactive
same,outcome,[13],inactive
CN1CCc2c(n(Cc3ccc(C(=O)NO)cc3)c3ccccc23)C1,Potency,[2],inactive
same,Potency,[3],inactive
same,Potency,[4],31.6 µM (active)
CNC(=O)[C@H](CC1=CN=C2C=CCC=C12)NC(=O)[C@@H](CC(=O)NO)CC(C)C,Potency,[2],15.3 µM (active)
same,Potency,[3],3.43 µM (active)
CC(C)(C)NC(=O)Nc1cccc(Nc2ncc(F)c(NC(C)(C)CO)n2)c1,Potency,[2],inactive
same,Potency,[3],inactive
COc1cc(C(C)C)c(Oc2cnc(NC(CO)CO)nc2N)cc1I,Potency,[2],inactive
same,Potency,[3],inactive
same,Potency,[4],inactive
same,Potency,[5],inactive
O=C(NOCC(O)CO)c1cc(Br)c(F)c(F)c1Nc1ccc(I)cc1F (stereo not drawn),Potency,[2],inactive
same,Potency,[3],inactive
same,Potency,[4],inactive
same,"activity change, negative = inhibition",[5],-16.5%
O=C1CSC(=O)N1C(CCc1ccncc1)COc1ccc(-c2cccc([N+](=O)[O-])c2)cc1 (stereo not drawn),Potency,[2],17.2 µM (active)
same,Potency,[3],7.69 µM (active)
Cc1ccc(/C=N/NC(=O)c2ccccc2Oc2ccccc2)o1,Potency,[2],inactive
same,Potency,[3],inactive
same,Potency,[5],inactive
CC(C(=O)O)c1ccc(-c2ccccc2)c(F)c1 (stereo not drawn),"activity change, negative = inhibition",[14]; at 57.5 µM (top of the series),7.18% (inactive)
same,max response,[14]; measured here: cell count channel max response,15.4%
same,max response,[14]; measured here: lipid channel max response,28.2%
same,"parasite growth, % of DMSO control",[15],86.5%
same,"parasite growth remaining, % of DMSO control (lower = more inhibition)",[16],95.5%
same,"parasite growth, % of control (lower = inhibition)",[17],114%
same,Potency,[2],inactive
same,Potency,[18],inactive
same,outcome,[9],inactive
same,Potency,[10],inactive
same,outcome,[11],inactive
same,Potency,[4],inactive
same,Potency,[5],inactive
same,"activity change, negative = inhibition",[5],-16.8%
CN(C)CCc1cc2c(c3c1ccc1ccccc13)OCO2,Potency,[2],inactive
same,Potency,[3],inactive
O=c1cccc2c1c1cc[nH]c3ccc(=O)n2c31,Potency,[2],inactive
same,Potency,[3],inactive
CN[C@@H](C)[C@H]1[C@H](O)C[C@@]2(C)[C@@H]3CC[C@H]4C(C)(C)[C@@H](NC)CC[C@@]45C[C@@]35CC[C@]12C,Potency,[2],inactive
same,Potency,[3],inactive
same,Potency,[19],inactive
same,outcome,[4],inactive [at 11.3 µM]
C[C@@H](N)c1ccc(C(=O)Nc2ccnc3[nH]ccc23)cc1,Potency,[2],inactive
same,Potency,[3],inactive
same,"activity change, negative = inhibition",[5],-95.9%
CC1OC(OC2CC(O)C3(CO)C4C(O)CC5(C)C(C6=CC(=O)OC6)CCC5(O)C4CCC3(O)C2)C(O)C(O)C1O (stereo not drawn),Potency,[2],inactive
same,Potency,[3],inactive
O=C(CCCCCCC(=O)Nc1ccc([C@H]2O[C@@H](CSc3nc(-c4ccccc4)c(-c4ccccc4)o3)C[C@@H](c3ccc(CO)cc3)O2)cc1)NO,Potency,[2],inactive
same,Potency,[3],inactive
same,outcome,[4],inactive [at 11.3 µM]
same,"activity change, negative = inhibition",[5],1.44% [at 11.3 µM]
O=C(O)c1c(Cl)c(Cl)c(Cl)c(Cl)c1-c1c2cc(I)c(=O)c(I)c-2oc2c(I)c(O)c(I)cc12,Potency,[2],inactive
same,Potency,[18],inactive
same,outcome,[9],inactive
same,Potency,[10],inactive
same,Potency,[4],inactive
COc1cc(C)c(Sc2cnc(NC(=O)c3ccc(CNC(C)C(C)C)cc3)s2)cc1C(=O)N1CCN(C(C)=O)CC1 (stereo not drawn),Potency,[2],24.3 µM (active)
same,Potency,[6],9.61 µM (active)
same,"activity change, negative = inhibition",[5],-95.3%
same,Potency,[7],3.83 µM (active)
NC(=O)c1cnc(-c2ccc(C3(N)CCC3)cc2)c(-c2ccccc2)c1,Potency,[2],inactive
same,Potency,[3],inactive
same,Potency,[4],inactive
CN(C)c1nc2c(Br)c(Br)c(Br)c(Br)c2[nH]1,outcome,[20],inactive
same,outcome,[21],inactive
same,Potency,[8],inactive
same,outcome,[1],inactive
same,Potency,[2],inactive
same,Potency,[3],inactive
Nc1ccn([C@@H]2O[C@H](CO)[C@@H](O)[C@H]2O)c(=O)n1,Potency,[2],inactive
same,Potency,[3],inactive
same,outcome,[9],inactive
same,Potency,[10],inactive
same,outcome,[11],inactive
same,Potency,[4],inactive
same,"activity change, negative = inhibition",[5],-8.54%
